Laboratory results taken from ChEMBL document CHEMBL1961873, “Compounds: GSK PKIS; Assays: Nanosyn kinase panel” (2012).

Columns and labels:
[1] = target: Tyrosine-protein kinase receptor UFO (Homo sapiens) (UniProt P30530); settings: at 1 µM
[2] = target: Tyrosine-protein kinase Blk (Homo sapiens) (UniProt P51451); settings: at 0.1 µM
[3] = target: Tyrosine-protein kinase Blk (Homo sapiens) (UniProt P51451); settings: at 1 µM
[4] = target: T1, Cytoplasmic tyrosine-protein kinase BMX (Homo sapiens) (UniProt P51813); settings: at 0.1 µM
T1 sequence (whole entry): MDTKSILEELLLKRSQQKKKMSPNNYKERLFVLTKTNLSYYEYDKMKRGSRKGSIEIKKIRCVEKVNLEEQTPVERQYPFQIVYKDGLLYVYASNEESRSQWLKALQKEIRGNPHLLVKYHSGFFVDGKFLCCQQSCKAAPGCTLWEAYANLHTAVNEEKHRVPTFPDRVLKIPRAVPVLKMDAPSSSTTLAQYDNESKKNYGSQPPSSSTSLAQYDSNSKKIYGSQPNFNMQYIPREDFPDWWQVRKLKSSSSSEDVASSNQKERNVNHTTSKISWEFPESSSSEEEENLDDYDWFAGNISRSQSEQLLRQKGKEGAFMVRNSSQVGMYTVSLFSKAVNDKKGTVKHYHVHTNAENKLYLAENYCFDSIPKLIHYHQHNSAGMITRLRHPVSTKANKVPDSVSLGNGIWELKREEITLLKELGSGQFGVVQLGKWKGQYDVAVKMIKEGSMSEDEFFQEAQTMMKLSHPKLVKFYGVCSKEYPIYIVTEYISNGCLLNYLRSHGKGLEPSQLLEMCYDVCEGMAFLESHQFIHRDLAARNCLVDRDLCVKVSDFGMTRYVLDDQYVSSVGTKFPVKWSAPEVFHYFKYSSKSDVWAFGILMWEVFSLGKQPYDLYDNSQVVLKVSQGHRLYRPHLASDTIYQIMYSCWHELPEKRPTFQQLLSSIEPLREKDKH

[5] = target: T1, Cytoplasmic tyrosine-protein kinase BMX (Homo sapiens); settings: at 1 µM
[6] = target: Protein-tyrosine kinase 6 (Homo sapiens) (UniProt Q13882); settings: at 0.1 µM
Protein-tyrosine kinase 6 (Homo sapiens), sequence (Q13882 whole entry, looked up): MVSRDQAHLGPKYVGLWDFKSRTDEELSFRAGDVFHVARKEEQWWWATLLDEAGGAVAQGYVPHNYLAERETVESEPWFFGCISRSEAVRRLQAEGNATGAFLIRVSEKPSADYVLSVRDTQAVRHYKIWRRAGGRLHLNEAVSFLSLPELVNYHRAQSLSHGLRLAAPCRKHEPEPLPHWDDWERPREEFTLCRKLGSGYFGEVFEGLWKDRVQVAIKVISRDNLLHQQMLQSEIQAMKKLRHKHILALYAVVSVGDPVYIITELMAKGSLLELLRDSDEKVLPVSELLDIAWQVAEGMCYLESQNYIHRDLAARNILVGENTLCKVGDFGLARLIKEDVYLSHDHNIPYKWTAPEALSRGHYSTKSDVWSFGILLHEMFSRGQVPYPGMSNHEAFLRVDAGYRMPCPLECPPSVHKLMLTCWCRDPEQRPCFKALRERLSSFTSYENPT

[7] = target: Protein-tyrosine kinase 6 (Homo sapiens) (UniProt Q13882); settings: at 1 µM
[8] = target: Tyrosine-protein kinase BTK (Homo sapiens) (UniProt Q06187); settings: at 0.1 µM
Tyrosine-protein kinase BTK (Homo sapiens), sequence (Q06187 whole entry): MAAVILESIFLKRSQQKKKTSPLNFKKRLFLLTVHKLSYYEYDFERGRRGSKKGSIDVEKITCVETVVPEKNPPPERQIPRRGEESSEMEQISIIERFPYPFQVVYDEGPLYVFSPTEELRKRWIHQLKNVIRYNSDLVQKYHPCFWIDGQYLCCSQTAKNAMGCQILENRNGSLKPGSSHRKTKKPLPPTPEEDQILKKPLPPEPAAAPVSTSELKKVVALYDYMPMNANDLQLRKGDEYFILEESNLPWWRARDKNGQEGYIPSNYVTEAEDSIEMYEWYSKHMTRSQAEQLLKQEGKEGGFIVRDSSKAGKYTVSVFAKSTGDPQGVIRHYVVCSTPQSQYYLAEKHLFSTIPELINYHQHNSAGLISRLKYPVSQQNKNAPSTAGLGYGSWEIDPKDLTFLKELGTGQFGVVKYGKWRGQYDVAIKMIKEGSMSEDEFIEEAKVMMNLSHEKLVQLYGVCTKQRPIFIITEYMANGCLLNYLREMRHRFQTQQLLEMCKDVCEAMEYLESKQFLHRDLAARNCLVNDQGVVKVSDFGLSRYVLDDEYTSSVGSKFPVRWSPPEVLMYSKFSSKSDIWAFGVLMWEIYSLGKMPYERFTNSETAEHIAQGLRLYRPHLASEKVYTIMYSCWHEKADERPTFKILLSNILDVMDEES

[9] = target: Tyrosine-protein kinase BTK (Homo sapiens) (UniProt Q06187); settings: at 1 µM
[10] = target: Tyrosine-protein kinase CSK (Homo sapiens) (UniProt P41240); settings: at 0.1 µM
Tyrosine-protein kinase CSK (Homo sapiens), sequence (P41240 2-450 limits assumed): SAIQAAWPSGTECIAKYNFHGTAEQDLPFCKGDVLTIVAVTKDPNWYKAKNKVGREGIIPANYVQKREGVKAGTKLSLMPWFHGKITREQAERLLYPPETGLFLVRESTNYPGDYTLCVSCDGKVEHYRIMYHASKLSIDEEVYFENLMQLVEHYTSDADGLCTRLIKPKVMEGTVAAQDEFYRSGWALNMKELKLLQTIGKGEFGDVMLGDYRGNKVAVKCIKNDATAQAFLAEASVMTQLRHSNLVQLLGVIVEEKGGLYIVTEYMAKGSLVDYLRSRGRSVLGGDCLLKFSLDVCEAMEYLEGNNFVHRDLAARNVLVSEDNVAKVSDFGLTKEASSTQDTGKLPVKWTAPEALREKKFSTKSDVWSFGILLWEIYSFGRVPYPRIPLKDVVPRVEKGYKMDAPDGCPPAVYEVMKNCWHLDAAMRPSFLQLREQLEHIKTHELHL

[11] = target: Tyrosine-protein kinase CSK (Homo sapiens) (UniProt P41240); settings: at 1 µM
[12] = target: T2, Discoidin domain-containing receptor 2 (Homo sapiens) (UniProt Q16832); settings: at 0.1 µM
T2 sequence (whole entry): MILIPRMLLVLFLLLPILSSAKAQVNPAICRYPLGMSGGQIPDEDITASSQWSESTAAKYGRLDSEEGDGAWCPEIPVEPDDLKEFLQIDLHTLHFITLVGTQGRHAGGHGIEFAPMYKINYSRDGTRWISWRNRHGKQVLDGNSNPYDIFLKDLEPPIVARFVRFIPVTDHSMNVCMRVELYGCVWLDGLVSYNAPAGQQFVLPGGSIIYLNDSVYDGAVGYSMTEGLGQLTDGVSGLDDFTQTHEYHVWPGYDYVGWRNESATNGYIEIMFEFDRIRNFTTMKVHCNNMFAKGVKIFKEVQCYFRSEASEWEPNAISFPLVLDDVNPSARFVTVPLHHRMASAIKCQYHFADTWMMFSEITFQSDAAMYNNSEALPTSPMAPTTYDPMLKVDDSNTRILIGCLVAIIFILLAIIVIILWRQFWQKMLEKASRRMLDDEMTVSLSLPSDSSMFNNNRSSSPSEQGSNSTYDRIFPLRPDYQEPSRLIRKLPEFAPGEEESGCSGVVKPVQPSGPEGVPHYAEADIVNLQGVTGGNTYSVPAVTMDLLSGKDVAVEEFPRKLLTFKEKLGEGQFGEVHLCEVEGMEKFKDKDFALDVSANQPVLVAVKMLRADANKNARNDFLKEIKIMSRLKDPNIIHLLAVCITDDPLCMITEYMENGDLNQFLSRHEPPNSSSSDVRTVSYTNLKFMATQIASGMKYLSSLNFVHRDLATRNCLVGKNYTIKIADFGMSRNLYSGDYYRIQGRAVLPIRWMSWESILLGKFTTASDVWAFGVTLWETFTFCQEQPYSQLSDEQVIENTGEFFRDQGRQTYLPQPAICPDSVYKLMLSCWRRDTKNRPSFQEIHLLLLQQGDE

[13] = target: T2, Discoidin domain-containing receptor 2 (Homo sapiens); settings: at 1 µM
[14] = target: Epidermal growth factor receptor (Homo sapiens) (UniProt P00533); settings: at 0.1 µM
[15] = target: Epidermal growth factor receptor (Homo sapiens) (UniProt P00533); settings: at 1 µM
[16] = tested on: Epidermal growth factor receptor (Homo sapiens), P00533 [L858R]; settings: at 0.1 µM
Epidermal growth factor receptor (Homo sapiens), P00533 [L858R], sequence (P00533 whole entry L858R): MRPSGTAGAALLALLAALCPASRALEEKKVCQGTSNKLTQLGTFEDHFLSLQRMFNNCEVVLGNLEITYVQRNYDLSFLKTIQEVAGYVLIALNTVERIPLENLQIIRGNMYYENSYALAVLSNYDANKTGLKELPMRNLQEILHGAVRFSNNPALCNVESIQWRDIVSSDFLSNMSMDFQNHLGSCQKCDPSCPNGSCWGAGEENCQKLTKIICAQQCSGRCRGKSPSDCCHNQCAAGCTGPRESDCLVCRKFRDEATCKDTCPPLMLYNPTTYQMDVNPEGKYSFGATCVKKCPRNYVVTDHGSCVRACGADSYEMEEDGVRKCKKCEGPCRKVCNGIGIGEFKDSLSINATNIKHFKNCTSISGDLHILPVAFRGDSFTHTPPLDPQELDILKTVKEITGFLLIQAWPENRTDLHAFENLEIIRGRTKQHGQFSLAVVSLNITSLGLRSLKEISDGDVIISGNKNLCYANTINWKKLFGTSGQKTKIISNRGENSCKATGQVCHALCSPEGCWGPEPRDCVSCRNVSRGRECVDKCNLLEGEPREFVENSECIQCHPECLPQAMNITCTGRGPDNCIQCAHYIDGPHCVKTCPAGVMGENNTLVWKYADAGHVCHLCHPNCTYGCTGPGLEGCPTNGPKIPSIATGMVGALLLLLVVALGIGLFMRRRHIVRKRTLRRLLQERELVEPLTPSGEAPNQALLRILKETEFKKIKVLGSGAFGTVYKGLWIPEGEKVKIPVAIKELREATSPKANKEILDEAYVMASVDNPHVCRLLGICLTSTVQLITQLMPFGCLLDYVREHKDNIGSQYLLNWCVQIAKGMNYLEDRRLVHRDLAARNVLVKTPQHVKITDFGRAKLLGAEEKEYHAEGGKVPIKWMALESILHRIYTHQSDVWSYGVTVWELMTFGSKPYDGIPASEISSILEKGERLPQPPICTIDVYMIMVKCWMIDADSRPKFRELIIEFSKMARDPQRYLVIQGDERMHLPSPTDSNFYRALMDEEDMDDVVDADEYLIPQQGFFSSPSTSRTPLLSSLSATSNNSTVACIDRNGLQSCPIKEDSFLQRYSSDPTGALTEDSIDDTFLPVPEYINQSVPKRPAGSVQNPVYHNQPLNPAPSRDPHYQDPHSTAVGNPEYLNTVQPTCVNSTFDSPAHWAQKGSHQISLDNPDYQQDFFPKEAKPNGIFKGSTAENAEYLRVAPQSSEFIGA

[17] = tested on: Epidermal growth factor receptor (Homo sapiens), P00533 [L858R]; settings: at 1 µM
[18] = tested on: Epidermal growth factor receptor (Homo sapiens), P00533 [L861Q]; settings: at 0.1 µM
Epidermal growth factor receptor (Homo sapiens), P00533 [L861Q], sequence (P00533 whole entry L861Q): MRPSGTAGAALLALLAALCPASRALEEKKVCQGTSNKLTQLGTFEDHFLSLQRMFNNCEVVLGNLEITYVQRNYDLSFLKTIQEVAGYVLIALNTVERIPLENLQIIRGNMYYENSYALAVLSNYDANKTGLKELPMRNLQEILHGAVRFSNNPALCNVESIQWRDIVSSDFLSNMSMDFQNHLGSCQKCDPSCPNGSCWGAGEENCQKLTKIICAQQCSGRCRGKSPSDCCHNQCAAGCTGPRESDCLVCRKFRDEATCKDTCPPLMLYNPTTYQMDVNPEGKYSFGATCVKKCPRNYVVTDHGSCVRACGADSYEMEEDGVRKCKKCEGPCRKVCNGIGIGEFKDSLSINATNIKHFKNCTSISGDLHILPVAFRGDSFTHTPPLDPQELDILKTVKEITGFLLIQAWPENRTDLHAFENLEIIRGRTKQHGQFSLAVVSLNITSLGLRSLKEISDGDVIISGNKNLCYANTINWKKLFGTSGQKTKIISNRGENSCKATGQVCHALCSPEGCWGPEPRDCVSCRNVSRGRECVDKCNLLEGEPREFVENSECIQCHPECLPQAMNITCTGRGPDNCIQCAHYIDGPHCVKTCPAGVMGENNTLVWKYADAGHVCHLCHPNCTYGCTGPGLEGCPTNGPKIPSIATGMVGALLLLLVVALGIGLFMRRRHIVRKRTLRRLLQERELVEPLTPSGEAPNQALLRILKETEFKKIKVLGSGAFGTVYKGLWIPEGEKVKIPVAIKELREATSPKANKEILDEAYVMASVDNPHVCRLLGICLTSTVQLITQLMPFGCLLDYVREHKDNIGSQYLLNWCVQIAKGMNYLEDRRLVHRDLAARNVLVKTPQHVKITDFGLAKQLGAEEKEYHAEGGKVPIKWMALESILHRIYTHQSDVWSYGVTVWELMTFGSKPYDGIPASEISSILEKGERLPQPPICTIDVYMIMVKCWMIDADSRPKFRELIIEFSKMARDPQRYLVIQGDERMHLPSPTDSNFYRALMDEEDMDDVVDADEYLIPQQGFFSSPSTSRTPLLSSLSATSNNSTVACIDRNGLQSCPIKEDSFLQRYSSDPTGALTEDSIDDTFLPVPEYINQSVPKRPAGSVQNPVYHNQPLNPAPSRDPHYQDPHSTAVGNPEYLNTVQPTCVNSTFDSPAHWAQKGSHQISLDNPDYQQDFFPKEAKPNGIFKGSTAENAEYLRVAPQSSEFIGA

[19] = tested on: Epidermal growth factor receptor (Homo sapiens), P00533 [L861Q]; settings: at 1 µM
[20] = tested on: Epidermal growth factor receptor (Homo sapiens), P00533 [T790M]; settings: at 0.1 µM

Tyrosine-protein kinase Blk (Homo sapiens), sequence (P51451 2-505 limits assumed): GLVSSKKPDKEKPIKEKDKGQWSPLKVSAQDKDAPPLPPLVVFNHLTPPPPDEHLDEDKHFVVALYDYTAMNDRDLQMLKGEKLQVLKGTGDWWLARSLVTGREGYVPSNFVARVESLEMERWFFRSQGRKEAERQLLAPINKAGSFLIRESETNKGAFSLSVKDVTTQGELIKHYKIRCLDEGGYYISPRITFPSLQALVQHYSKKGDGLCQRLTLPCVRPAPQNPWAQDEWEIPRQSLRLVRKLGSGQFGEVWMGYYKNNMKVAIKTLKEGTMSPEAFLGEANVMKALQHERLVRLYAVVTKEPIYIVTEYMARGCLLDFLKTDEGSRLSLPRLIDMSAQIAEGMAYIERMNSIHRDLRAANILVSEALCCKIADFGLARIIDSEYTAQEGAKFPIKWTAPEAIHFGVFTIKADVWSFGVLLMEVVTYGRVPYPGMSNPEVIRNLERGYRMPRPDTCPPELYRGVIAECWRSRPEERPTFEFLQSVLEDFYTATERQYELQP

| SMILES | inhibition [1] [%] | inhibition [2] [%] | inhibition [3] [%] | inhibition [4] [%] | inhibition [5] [%] | inhibition [6] [%] | inhibition [7] [%] | inhibition [8] [%] | inhibition [9] [%] | inhibition [10] [%] | inhibition [11] [%] | inhibition [12] [%] | inhibition [13] [%] | inhibition [14] [%] | inhibition [15] [%] | inhibition [16] [%] | inhibition [17] [%] | inhibition [18] [%] | inhibition [19] [%] | inhibition [20] [%] |
| --- | --- | --- | --- | --- | --- | --- | --- | --- | --- | --- | --- | --- | --- | --- | --- | --- | --- | --- | --- | --- |
| CNC(=O)c1cccc(C#Cc2cncnc2Nc2ccc(OCc3cccc(F)c3)c(Cl)c2)c1 | -0.81 | 1.53 | 1.17 | -1.48 | 1.31 | -0.91 | 2.87 | 2.52 | -0.29 | 1.96 | 3.24 | 0.18 | 4.52 | 62.1 | 82.2 | 13.8 | 62.1 | 25.9 | 45.7 | 1.03 |
| COc1cc2c(cc1Nc1nc(Nc3ccsc3C(N)=O)c3cc[nH]c3n1)N(C(=O)CN(C)C)CCC2(C)C | 85.5 | 3.19 | 6.26 | 3.79 | 5.73 | 5.95 | 19.2 | 0.08 | 1.1 | 2.59 | 0.65 | 4.88 | 1.72 | 1.56 | 9.19 | 5.69 | 33.1 | 1.86 | 14.5 | 26.6 |
| CCN(CC)S(=O)(=O)c1ccc(OC)c(Nc2ncc(-c3ccccc3)o2)c1 | -0.53 | 3.51 | 31.4 | -2.19 | 7.38 | -0.82 | 3.3 | 2.59 | 3.38 | 1.59 | 5.35 | 7.09 | 17.5 | 3.51 | 3.96 | 4.33 | 11.6 | 3.42 | 2.22 | 1.36 |
| Nc1ncc(-c2cccc(S(N)(=O)=O)c2)c2scc(-c3ccc(F)c(Cl)c3)c12 | -2.44 | 5.6 | 28.2 | 14.5 | 56.5 | 7.08 | 47.5 | 3.15 | 25.1 | 23.1 | 73.3 | 2.61 | 11.2 | 0.5 | 14.2 | 5.06 | 23.1 | 5.17 | 10.2 | 3.18 |
| Fc1ccc(-c2nn3ncccc3c2-c2ccnc(Nc3ccc4c(c3)OCCO4)n2)cc1 | -5.61 | 14.4 | 71.2 | 15 | 49.4 | 17.1 | 67.8 | -1.09 | 5.26 | 3.81 | 12.4 | 37.2 | 82.5 | 59.5 | 82.1 | 88.3 | 98.4 | 63.6 | 89.5 | 15.3 |
| N#Cc1c(NC(=O)CN2CCOCC2)sc2c1CCCC2 | -0.41 | 3.64 | 3.64 | -0.4 | 3.55 | 0.26 | 6.1 | 0.98 | 3.11 | 6.19 | 3.68 | 2.2 | 2.97 | 0.55 | -0.79 | 3.01 | 4.14 | 3.34 | 3.29 | 3.11 |
| COc1ccc(CNC(=O)c2ccc(-c3cc(-c4nnc(C)o4)ccc3C)cc2)cc1 | 2.74 | 2.54 | 0.87 | -0.31 | 0.63 | 0.56 | 4.1 | 0.04 | 2.36 | 3.65 | 6.32 | 4.36 | 4.67 | 2.84 | 4.15 | 0.12 | 8.38 | 1.79 | 7.03 | 1.31 |
| COc1ccc(-c2oc3ncnc(N)c3c2-c2ccc(NC(=O)Nc3cc(C(F)(F)F)ccc3F)cc2)cc1 | 82.1 | 5.14 | 41.2 | 8.1 | 59.5 | 3.11 | 25.4 | 1.43 | 13.3 | 10.9 | 61 | 56.3 | 87.3 | 2.43 | 2.22 | 3.73 | 6.19 | 4.81 | 7.85 | 1.19 |
| COc1cc2ncn(-c3cc(OCc4ccccc4C(F)(F)F)c(C(=O)N(C)C)s3)c2cc1OC | 1.68 | 0.87 | 7.34 | 3.03 | 3.07 | -0.28 | -0.8 | -1.28 | -0.85 | -1.4 | 0.02 | 0.21 | -0.91 | 0.21 | 0.03 | -1.55 | -0.64 | -1.32 | -1.92 | -1.33 |
| CCn1c(-c2nonc2N)nc2c(C#CC(C)(C)O)ncc(OC3CCNCC3)c21 | -4.23 | 2.38 | 3.31 | 3.84 | 7.52 | 1.28 | 1.62 | 0.17 | 0.56 | 3.49 | 1.26 | 0.94 | 1.03 | 1.89 | 3.18 | -0.6 | 2.18 | -0.91 | -0.16 | -0.25 |
| CCOc1ccc2c(-c3ccnc(Nc4cccc(C(F)(F)F)c4)n3)cnn2n1 | -0.78 | 2.21 | 3.22 | 3.34 | 1.94 | -0.32 | 0.97 | 0.07 | 1.18 | 1.57 | 1.6 | 4.46 | 6.02 | 0.09 | 1.97 | 0.87 | -1.72 | 1.44 | -0.42 | -0.02 |
| Fc1cccc(COc2ccc(Nc3ncnc4sc(-c5ccco5)cc34)cc2Cl)c1 | -6.25 | 4 | 3.74 | 2.98 | 2.36 | 3.39 | 3.91 | -1.13 | 1.35 | -0.1 | 2.56 | 3.86 | 4.41 | 71.9 | 81.9 | 15.2 | 54.8 | 30.2 | 51 | 1.83 |
| Nc1nc(-c2ccc(F)cc2)c(-c2ccc3ncccc3n2)s1 | -3.07 | 4.2 | 12.1 | -2.65 | 6.23 | 7.59 | 20.6 | 0.27 | 0.99 | 5.94 | 5.38 | 0.01 | -5.99 | 2.98 | 21.7 | 13.1 | 60.5 | 6.11 | 22.4 | 1.84 |
| COC(=O)c1sc(-n2cnc3cc(OC)c(OC)cc32)cc1OCc1ccccc1C(F)(F)F | -2.03 | 3.54 | 22.4 | 3.04 | 6.66 | 2.66 | 4.35 | -0.65 | 1.6 | 1.76 | 0.42 | 2.46 | 2.44 | -0.33 | 2.22 | 1.6 | 6.95 | 3.31 | 0.15 | 1.36 |
